Conditions in all cases: mRNA level, 48 h; actives raise or lower the signal
Read-out in assay [1]: Apoptosis regulator Bcl-2 (Homo sapiens) (UniProt P10415)
The assay can be described thus: LTEA_HepaRG_BCL2: Life Technologies and Expression Analysis (LTEA) Assay for Bcl-2 gene using HepaRG (AID 2283475). In a few lines:
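Each chemical was tested in duplicate on HepaRG cultures held in serum-free induction medium for 48 h, highest concentration 100 uM with half-log dilutions. Transcript levels came from multiplexed qRT-PCR, normalised to housekeeping genes; activity was scored in either direction relative to DMSO.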

Read-out in a further assay: Caspase-3 (Homo sapiens) (UniProt P42574)
The assay can be described thus: LTEA_HepaRG_CASP3: Life Technologies and Expression Analysis (LTEA) Assay for cysteine-aspartic acid protease (CASP3) using HepaRG (AID 2283477). In a few lines: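 Differentiated human HepaRG cells in serum-free induction medium were exposed 48 h to 8-point half-log concentrations from 100 uM (0.5% DMSO vehicle). CASP3 mRNA was measured by qRT-PCR, normalised to ACTB, GAPDH and POLR2A, with bidirectional fitting against DMSO.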

Read-out in assay [2]: Cytochrome P450 (CYP24A1), CYP24A1 (gene 1591)
Description: LTEA_HepaRG_CYP24A1: Life Technologies and Expression Analysis (LTEA) Assay for Cytochrome P450 (CYP24A1) using HepaRG (AID 2283478). In a few lines: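 Differentiated HepaRG cells, pre-cultured 48 h, were exposed in duplicate for 48 h in serum-free induction medium to 8 half-log concentrations (top 100 uM, 0.5% DMSO). CYP24A1 mRNA was quantified by TaqMan qRT-PCR, normalized to ACTB/GAPDH/POLR2A, fitted bidirectionally versus DMSO.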

Read-out in assay [3]: Cytochrome P450 (CYP1A2), CYP1A2 (gene 1544)
The assay can be described thus: LTEA_HepaRG_CYP1A2: Life Technologies and Expression Analysis (LTEA) Assay for Cytochrome P450 (CYP1A2) using HepaRG (AID 2283479). In a few lines: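 Differentiated human HepaRG cells in serum-free induction medium were exposed in duplicate for 48 h to 8-point half-log concentrations up to 100 uM in 0.5% DMSO. CYP1A2 mRNA measured by qRT-PCR, normalized to ACTB, GAPDH, POLR2A; bidirectional fit vs DMSO.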

Read-out in assay [4]: cysteine-aspartic acid protease (CASP8), CASP8 (gene 841)
The assay can be described thus: LTEA_HepaRG_CASP8: Life Technologies and Expression Analysis (LTEA) Assay for cysteine-aspartic acid protease (CASP8) using HepaRG (AID 2283480). Summed up:
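qRT-PCR readout of CASP8 mRNA, normalized to three housekeeping genes, after 48 h chemical exposure of HepaRG cells; 8-point half-log series, top 100 uM, 0.5% DMSO vehicle. Bidirectional curve fitting against DMSO baseline.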

Read-out in assay [5]: Cytochrome P450 (CYP2B6), CYP2B6 (gene 1555)
The assay can be described thus: LTEA_HepaRG_CYP2B6: Life Technologies and Expression Analysis (LTEA) Assay for Cytochrome P450 (CYP2B6) using HepaRG (AID 2283481). Summed up:
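Differentiated HepaRG cells, serum-free induction medium, exposed 48 h in duplicate to 8-point half-log concentrations from 100 uM in 0.5% DMSO. CYP2B6 mRNA by qRT-PCR, normalized to ACTB, GAPDH, POLR2A; bidirectional fit versus DMSO.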

Read-out in assay [6]: Cytochrome P450 2C19 (Homo sapiens) (UniProt P33261)
Description: LTEA_HepaRG_CYP2C19: Life Technologies and Expression Analysis (LTEA) Assay for CYP2C19 using HepaRG (AID 2283482). Summed up:
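Differentiated human HepaRG cells were exposed for 48 h in serum-free induction medium to 8 concentrations (top 100 uM, half-log steps, 0.5% DMSO). CYP2C19 mRNA was measured by qRT-PCR, normalized to ACTB/GAPDH/POLR2A, and fitted bidirectionally against DMSO.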

Read-out in a further assay: CYP2C8 (gene 1558)
Description: LTEA_HepaRG_CYP2C8: Life Technologies and Expression Analysis (LTEA) Assay for CYP2C8 using HepaRG (AID 2283483). In a few lines: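 HepaRG (human liver line), 48 h chemical exposure, 8-pt half-log series from 100 uM, 0.5% DMSO vehicle. Readout: CYP2C8 transcript by qRT-PCR, housekeeping-normalized. Bidirectional fit vs DMSO baseline.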

Read-out in another assay: CYP2C9 (gene 1559)
The assay can be described thus: LTEA_HepaRG_CYP2C9: Life Technologies and Expression Analysis (LTEA) Assay for CYP2C9 using HepaRG (AID 2283484). Summed up: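 HepaRG, 48 h dosing, 8-pt half-log series, top 100 uM, 0.5% DMSO vehicle. Read-out: CYP2C9 transcript by TaqMan qRT-PCR, housekeeping-normalized (ACTB/GAPDH/POLR2A). Gain or loss fitted vs DMSO baseline.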

Read-out in a further assay: CYP2E1 (gene 1571)
Description: LTEA_HepaRG_CYP2E1: Life Technologies and Expression Analysis (LTEA) Assay for CYP2E1 using HepaRG (AID 2283485). In a few lines: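 Assay uses 48 h exposure of HepaRG hepatic cells, eight concentrations to 100 uM. Expression of CYP2E1 is quantified by TaqMan qRT-PCR with ACTB, GAPDH and POLR2A normalization; curves fitted in both directions relative to vehicle.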

Read-out in the next assay: CYP4A11 (gene 1579)
Description: LTEA_HepaRG_CYP4A11: Life Technologies and Expression Analysis (LTEA) Assay for CYP4A11 using HepaRG (AID 2283486). In a few lines:
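Differentiated HepaRG cells, serum-free induction medium, exposed 48 h in duplicate to 8-point half-log series from 100 uM in 0.5% DMSO. CYP4A11 mRNA measured by qRT-PCR, normalized to ACTB, GAPDH, POLR2A; bidirectional fit versus DMSO.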

Read-out in assay [7]: Cytochrome P450 3A4 (Homo sapiens) (UniProt P08684)
Description: LTEA_HepaRG_CYP3A4: Life Technologies and Expression Analysis (LTEA) Assay for CYP3A4 using HepaRG (AID 2283487). Summed up:
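HepaRG, 48 h exposure, 8-pt CRC from 100 uM (half-log), 0.5% DMSO, duplicates; serum-free induction medium. Readout: CYP3A4 mRNA, qRT-PCR, ACTB/GAPDH/POLR2A normalization. Bidirectional fit vs DMSO.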

Read-out in assay [8]: DNA damage-inducible transcript 3 (DDIT3), DDIT3 (gene 1649)
Description: LTEA_HepaRG_DDIT3: Life Technologies and Expression Analysis (LTEA) Assay for DNA damage-inducible transcript 3 (DDIT3) using HepaRG (AID 2283488). Summed up:
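Eight-point concentration-response (100 uM highest, half-log dilutions) in HepaRG, 48 h, duplicate wells. Endpoint: qRT-PCR mRNA, normalized (ACTB, GAPDH, POLR2A), bidirectional fitting with DMSO as baseline.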

Read-out in assay [9]: Pro-epidermal growth factor (Homo sapiens) (UniProt P01133)
Description: LTEA_HepaRG_EGF: Life Technologies and Expression Analysis (LTEA) Assay for Epidermal growth factor (EGF) using HepaRG (AID 2283489). In a few lines:
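Differentiated human HepaRG cells, plated 48 h then switched to serum-free induction medium, were exposed for 48 h to test chemicals (8-point half-log series, top 100 uM, 0.5% DMSO). EGF mRNA was quantified by qRT-PCR, normalized to ACTB, GAPDH, POLR2A.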

Read-out in assay [10]: Early growth response protein 1 (EGR1) transcription factor, EGR1 (gene 1958)
The assay can be described thus: LTEA_HepaRG_EGR1: Life Technologies and Expression Analysis (LTEA) Assay for Early growth response protein 1 (EGR1) transcription factor using HepaRG (AID 2283490). Summed up: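 HepaRG, 48 h exposure, 8-pt half-log series from 100 uM, 0.5% DMSO vehicle; EGR1 transcript by TaqMan qRT-PCR (Fluidigm array), housekeeping-normalized; bidirectional fit relative to DMSO baseline.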

Read-out in assay [11]: Ezrin (EZR), EZR (gene 7430)
The assay can be described thus: LTEA_HepaRG_EZR: Life Technologies and Expression Analysis (LTEA) Assay for Ezrin (EZR) using HepaRG (AID 2283491). In a few lines:
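Read-out is EZR transcript level by qRT-PCR, normalized to three housekeeping genes and fitted bidirectionally against the DMSO control. Human HepaRG cells received test chemicals for 48 h at eight half-log concentrations up to 100 uM in 0.5% DMSO.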

Read-out in a further assay: CYP3A5 (gene 1577)
Description: LTEA_HepaRG_CYP3A5: Life Technologies and Expression Analysis (LTEA) Assay for CYP3A5 using HepaRG (AID 2283493). Summed up: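 Readout was CYP3A5 mRNA by qRT-PCR. HepaRG cultures were exposed for 48 h in serum-free induction medium to chemicals at up to 100 uM, and responses were fitted in both directions relative to DMSO vehicle.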

Read-out in assay [12]: Fatty Acid-Binding Protein 1 (FABP1), FABP1 (gene 2168)
Description: LTEA_HepaRG_FABP1: Life Technologies and Expression Analysis (LTEA) Assay for Fatty Acid-Binding Protein 1 (FABP1) using HepaRG (AID 2283494). In a few lines:
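qRT-PCR readout of FABP1 transcript (normalized to three housekeeping genes) after 48 h chemical exposure of HepaRG cells; eight concentrations, half-log steps, max 100 uM, 0.5% DMSO vehicle; gain or loss fitted relative to DMSO baseline.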

Calls of active or inactive are those of the source. Rule for the calls: active = hit-call score of the fitted dose curve at least 0.9, where 1 is the maximum; inactive = score below 0.9.

Sequence of Caspase-3 (Homo sapiens) (P42574 whole entry, looked up): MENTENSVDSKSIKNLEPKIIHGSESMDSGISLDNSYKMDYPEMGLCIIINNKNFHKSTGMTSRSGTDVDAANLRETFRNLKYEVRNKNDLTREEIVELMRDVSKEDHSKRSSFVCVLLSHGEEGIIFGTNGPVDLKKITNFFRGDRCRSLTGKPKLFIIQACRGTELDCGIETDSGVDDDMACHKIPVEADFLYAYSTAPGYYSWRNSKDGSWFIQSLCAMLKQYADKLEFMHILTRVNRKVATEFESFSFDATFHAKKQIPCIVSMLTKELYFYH
Sequence of Apoptosis regulator Bcl-2 (Homo sapiens) (P10415 whole entry, looked up): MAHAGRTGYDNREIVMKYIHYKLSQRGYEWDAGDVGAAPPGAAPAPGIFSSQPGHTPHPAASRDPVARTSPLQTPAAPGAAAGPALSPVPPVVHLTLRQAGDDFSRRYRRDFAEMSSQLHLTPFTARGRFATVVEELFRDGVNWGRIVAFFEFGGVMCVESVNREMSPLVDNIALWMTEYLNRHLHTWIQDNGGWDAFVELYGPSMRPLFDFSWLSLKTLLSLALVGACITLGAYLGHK
Sequence of Cytochrome P450 3A4 (Homo sapiens) (P08684 whole entry, looked up): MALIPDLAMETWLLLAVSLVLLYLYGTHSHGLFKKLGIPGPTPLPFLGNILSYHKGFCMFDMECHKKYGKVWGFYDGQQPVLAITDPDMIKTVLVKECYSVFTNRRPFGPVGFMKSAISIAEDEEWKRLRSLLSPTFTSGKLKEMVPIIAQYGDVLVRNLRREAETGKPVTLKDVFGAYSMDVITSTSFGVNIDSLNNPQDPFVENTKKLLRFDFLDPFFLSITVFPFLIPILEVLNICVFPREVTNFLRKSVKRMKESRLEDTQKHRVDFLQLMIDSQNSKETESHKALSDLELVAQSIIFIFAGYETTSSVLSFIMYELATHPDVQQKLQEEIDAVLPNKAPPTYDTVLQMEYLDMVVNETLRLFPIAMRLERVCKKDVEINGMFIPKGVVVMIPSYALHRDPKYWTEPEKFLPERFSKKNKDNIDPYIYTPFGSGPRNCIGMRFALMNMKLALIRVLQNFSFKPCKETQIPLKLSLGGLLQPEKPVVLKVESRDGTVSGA
Sequence of Cytochrome P450 2C19 (Homo sapiens) (P33261 whole entry, looked up): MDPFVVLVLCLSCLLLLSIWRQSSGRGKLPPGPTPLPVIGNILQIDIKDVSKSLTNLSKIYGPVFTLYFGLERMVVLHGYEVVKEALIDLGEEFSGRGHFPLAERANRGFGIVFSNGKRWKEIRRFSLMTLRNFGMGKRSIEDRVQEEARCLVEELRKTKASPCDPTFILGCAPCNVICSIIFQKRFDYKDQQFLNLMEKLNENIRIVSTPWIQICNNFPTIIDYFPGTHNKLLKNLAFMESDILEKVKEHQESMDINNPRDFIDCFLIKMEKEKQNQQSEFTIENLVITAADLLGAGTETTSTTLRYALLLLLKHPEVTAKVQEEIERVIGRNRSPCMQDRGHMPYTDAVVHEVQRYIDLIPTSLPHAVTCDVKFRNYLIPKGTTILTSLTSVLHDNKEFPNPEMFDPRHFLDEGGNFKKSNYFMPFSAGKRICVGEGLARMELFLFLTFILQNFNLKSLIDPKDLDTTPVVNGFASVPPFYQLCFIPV

As for `COc1ccc([N+](=O)[O-])cc1N`, the outcome (in assay [1]; in the assay with Caspase-3 (Homo sapiens); in assay [2]; in assay [4]; in assay [6]; with CYP2C8 (gene 1558)) was inactive. The compound was classed as inactive (with CYP2C9 (gene 1559); with CYP2E1 (gene 1571); with CYP4A11 (gene 1579); in assay [7]; in assay [8]; in assay [9]). Further, the compound was called inactive (in assay [10]; in assay [11]; with CYP3A5 (gene 1577); in assay [12]). Moreover, the AC50 in assay [3] was 50 µM (active); in [5], 20.7 µM (active).
With `CCCCCCCCCCCCc1ccccc1S(=O)(=O)O`, the AC50 in [1] was 50 µM (active); in [3] it was 84.6 µM (active); in [5], 84.5 µM (active); in [6], 87.3 µM (active); with CYP2C8 (gene 1558), 82.3 µM (active); with CYP2C9 (gene 1559), 83.3 µM (active). The AC50 in the assay with CYP2E1 (gene 1571) was 78.3 µM (active); with CYP4A11 (gene 1579), 80.7 µM (active); in [7] it was 89.6 µM (active); in assay [8], 62.1 µM (active); in assay [9], 50 µM (active); in assay [12], 66.4 µM (active). Further, the result (in the assay with Caspase-3 (Homo sapiens); in [2]; in assay [4]; in assay [10]; in [11]; in the assay with CYP3A5 (gene 1577)) was inactive.
As for `CC(=O)CC(C)(C)O`, the call (in [1]; with Caspase-3 (Homo sapiens); in assay [2]; in [3]; in assay [4]; in [5]) was inactive. Also, the compound was classed as inactive (in assay [6]; with CYP2C8 (gene 1558); with CYP2C9 (gene 1559); with CYP2E1 (gene 1571); in the assay with CYP4A11 (gene 1579); in assay [7]). Besides, the outcome (in assay [8]; in assay [9]; in assay [10]; in assay [11]; in the assay with CYP3A5 (gene 1577); in assay [12]) was inactive.
In the case of `CC(C)(C)c1cccc(C(C)(C)C)c1O`, the compound was called inactive (in [1]; in the assay with Caspase-3 (Homo sapiens); in assay [2]; in assay [3]; in assay [4]; in assay [5]). Moreover, the outcome (in assay [6]; in the assay with CYP2C8 (gene 1558); with CYP2C9 (gene 1559); with CYP2E1 (gene 1571); in [7]; in assay [10]) was inactive. Moreover, the compound was classed as inactive (in [11]; with CYP3A5 (gene 1577); in assay [12]). For the same compound, in [8], the AC50 is 12.2 µM (active).
